In PubChem BioAssay (NCI):
This is part of a sample that, as a whole, favours compounds with a hit. Of some 79,000 tested, about 15% had one in any assay. Activity calls are given as the source filed them. Cut-off read from the data, not from the text of the source: active = growth inhibition above about 70%; inactive = the rest.

Columns and labels:
[1] = NCI Yeast Anticancer Drug Screen. Data for the rad52 strain (AID 147);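 note: 0% = growth of vehicle-treated control cultures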; conditions: S. cerevisiae rad52 mutant growth inhibition, hits give high values
Outline: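 Growth of repair-deficient yeast cells was compared between compound-treated and vehicle-treated cultures to give percent inhibition.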

[2] = NCI Yeast Anticancer Drug Screen. Data for the wt1 strain (AID 149);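 note: 0% = growth of vehicle-treated wt1 cultures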; conditions: S. cerevisiae wt1 strain (SPY 50644) growth inhibition, hits give high values
Outline: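 Measured: growth of wt1 yeast under compound versus vehicle treatment, reported as inhibition.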

[3] = NCI Yeast Anticancer Drug Screen. Data for the rad50EPP+ strain (AID 151);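 note: 0% = growth of vehicle-treated control cultures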; conditions: S. cerevisiae rad50 mutant strain, hits give high values
Outline: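 Measured: growth inhibition of rad50EPP+ yeast. Reference: vehicle-treated controls. Screen uses strains with defined genetic alterations in DNA damage repair or cell cycle control.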

[4] = NCI Yeast Anticancer Drug Screen. Data for the mgt1 strain (AID 153); conditions: S. cerevisiae mgt1 mutant growth inhibition, hits give high values
Outline: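 Compounds were applied to mgt1 mutant yeast, and growth was then compared against vehicle-treated control cultures to give percent inhibition.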

[5] = NCI Yeast Anticancer Drug Screen. Data for the rad50 strain (AID 155);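 note: 0% = growth of vehicle-only cultures of the same strain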; conditions: S. cerevisiae rad50 strain growth inhibition, hits give high values
Outline: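 Growth of the mutant yeast was measured after compound exposure and referenced to vehicle-treated cultures.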

[6] = NCI Yeast Anticancer Drug Screen. Data for the mec2-1 strain (AID 157); conditions: S. cerevisiae mec2-1 strain, hits give high values
Outline: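 Compounds were applied to mec2-1 yeast cells. Their growth was then compared with that of vehicle-treated cultures to give growth inhibition.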

[7] = NCI Yeast Anticancer Drug Screen. Data for the rad14 strain (AID 159);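 note: 0% = growth of vehicle-treated control cultures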; conditions: S. cerevisiae rad14 strain growth inhibition, hits give high values
Outline: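 Here, inhibition of yeast growth was measured after compound exposure, using a strain with a genetic defect in DNA damage repair and vehicle-treated cultures as the reference.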

[8] = NCI Yeast Anticancer Drug Screen. Data for the sgs1 mgt1 strain (AID 161);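 note: 0% = growth of cultures given vehicle only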; conditions: S. cerevisiae sgs1 mgt1 strain, hits give high values
Outline: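 This yeast growth screen uses a strain with defined DNA-repair lesions; compound-treated growth is compared with vehicle-treated growth.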

[9] = NCI Yeast Anticancer Drug Screen. Data for the CLN2oe strain (AID 163);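 note: 0% = growth of vehicle-only control cultures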; conditions: S. cerevisiae CLN2oe strain, hits give high values
Outline: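 Cells of an engineered yeast line with disturbed cell-cycle regulation are treated with compound. Inhibition of growth is then calculated relative to the vehicle-treated reference.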

[10] = NCI Yeast Anticancer Drug Screen. Data for the cln2 rad14 strain (AID 165);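 note: 0% = growth equal to vehicle treated cultures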; conditions: S. cerevisiae cln2 rad14 strain, hits give high values
Outline: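 Strain: cln2 rad14 yeast, altered in cell cycle control and DNA damage repair. Read-out: growth inhibition vs vehicle.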

[11] = NCI Yeast Anticancer Drug Screen. Data for the bub3 strain (AID 167); conditions: S. cerevisiae bub3 mutant strain, hits give high values
Outline: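 Whole-cell yeast assay. The mutant strain was incubated with compounds, and growth inhibition was determined by comparison with vehicle-treated cells.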

[12] = NCI Yeast Anticancer Drug Screen. Data for the wt2 strain (AID 169);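 note: 0% = growth of vehicle-treated yeast cultures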; conditions: S. cerevisiae wt2 strain growth inhibition, hits give high values
Outline: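 Growth of compound-treated yeast is measured and expressed as inhibition relative to vehicle-only controls.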

[13] = NCI Yeast Anticancer Drug Screen. Data for the mlh1 strain (AID 171);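 note: 0% = growth of vehicle-treated control cultures of the same strain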; conditions: S. cerevisiae mlh1 strain growth inhibition, hits give high values
Outline: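 Test agents were incubated with yeast bearing a defined DNA damage repair or cell cycle control alteration; values are growth inhibition normalised to vehicle-treated cultures.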

[14] = NCI Yeast Anticancer Drug Screen. Data for the sgs1 strain (AID 173);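 note: 0% = growth of vehicle-only control cultures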; conditions: S. cerevisiae sgs1 mutant, hits give high values
Outline: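 Strain with an altered DNA repair or cell cycle pathway exposed to compound. Growth then measured. Value = inhibition versus vehicle control.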

[15] = NCI Yeast Anticancer Drug Screen. Data for the mlh1 rad18 strain (AID 175); conditions: S. cerevisiae mlh1 rad18 strain growth inhibition, hits give high values
Outline: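 A repair-deficient yeast strain is exposed to test compound, and growth is scored relative to vehicle-treated controls.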

[16] = NCI Yeast Anticancer Drug Screen. Data for the rad18 strain (AID 177); conditions: S. cerevisiae rad18 mutant growth inhibition, hits give high values
Outline: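 DNA-repair-defective yeast; compound treatment; growth inhibition scored against vehicle.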

[17] = at 5.0 µM (retest, dose inferred, filed as 0.5)
[18] = at 50.0 µM (retest, dose inferred, filed as 5.0)

Measured: growth inhibition

C=C1CC(Cn2cc(Br)c(=O)[nH]c2=O)(c2ccc(-c3ccccc3)cc2)OC1=O (stereo unspecified)
active: [1]; at 100.0 µM 93% | [2]; at 100.0 µM 83% | [4]; at 100.0 µM 94% | [5]; [18] 98% | [5]; at 50.0 µM 98.3% | [5]; at 100.0 µM 92% | [6]; [18] 98% | [6]; at 50.0 µM 98.4% | [6]; at 100.0 µM 93% | [7]; at 100.0 µM 96% | [8]; [18] 87% | [8]; at 50.0 µM 97.3% | [9]; at 100.0 µM 96% | [10]; [18] 99% | [10]; at 50.0 µM 97.8% | [11]; [18] 99% | [11]; at 50.0 µM 98.2% | [11]; at 100.0 µM 92% | [12]; at 100.0 µM 92% | [13]; at 100.0 µM 94% | [14]; at 100.0 µM 93% | [15]; [18] 99% | [15]; at 50.0 µM 97.2%
inactive: [1]; at 1.2 µM 2% | [1]; at 3.7 µM 13% | [1]; at 11.0 µM 21% | [1]; at 33.0 µM 41% | [2]; at 1.2 µM 1% | [2]; at 3.7 µM 6% | [2]; at 11.0 µM 15% | [2]; at 33.0 µM 26% | [3]; at 1.2 µM -4% | [3]; at 3.7 µM -5% | [3]; at 11.0 µM 3% | [3]; at 33.0 µM 9% | [3]; at 100.0 µM 16% | [4]; at 1.2 µM 0% | [4]; at 3.7 µM 9% | [4]; at 11.0 µM 29% | [4]; at 33.0 µM 55% | [5]; at 1.2 µM 3% | [5]; at 3.7 µM 7% | [5]; [17] 8% | [5]; at 11.0 µM 17% | [5]; at 33.0 µM 36% | [6]; at 1.2 µM 5% | [6]; at 3.7 µM 15% | [6]; [17] 21% | [6]; at 11.0 µM 40% | [6]; at 33.0 µM 57% | [7]; at 1.2 µM 5% | [7]; at 3.7 µM 15% | [7]; at 11.0 µM 27% | [7]; at 33.0 µM 41% | [8]; [17] 30% | [9]; at 1.2 µM -2% | [9]; at 3.7 µM -5% | [9]; at 11.0 µM 10% | [9]; at 33.0 µM 21% | [10]; [17] 23% | [11]; at 1.2 µM -1% | [11]; at 3.7 µM 1% | [11]; [17] 10% | [11]; at 11.0 µM 25% | [11]; at 33.0 µM 53% | [12]; at 1.2 µM 2% | [12]; at 3.7 µM 10% | [12]; at 11.0 µM 16% | [12]; at 33.0 µM 29% | [13]; at 1.2 µM 2% | [13]; at 3.7 µM 10% | [13]; at 11.0 µM 28% | [13]; at 33.0 µM 41% | [14]; at 1.2 µM 8% | [14]; at 3.7 µM 26% | [14]; at 11.0 µM 37% | [14]; at 33.0 µM 57% | [15]; [17] 68%

COC1=CC(=O)C(C2(OC(C)C)OC(=O)C(Cl)=C2Cl)=CC1=O (stereo unspecified)
active: [1]; at 11.0 µM 99% | [1]; at 33.0 µM 99% | [1]; at 100.0 µM 99% | [2]; at 11.0 µM 97% | [2]; at 33.0 µM 99% | [2]; at 100.0 µM 99% | [3]; at 11.0 µM 94% | [3]; at 33.0 µM 99% | [3]; at 100.0 µM 99% | [4]; at 11.0 µM 99% | [4]; at 33.0 µM 99% | [4]; at 100.0 µM 99% | [5]; at 11.0 µM 99% | [5]; at 33.0 µM 99% | [5]; [18] 99% | [5]; at 50.0 µM 96.2% | [5]; at 100.0 µM 99% | [6]; at 11.0 µM 100% | [6]; at 33.0 µM 100% | [6]; [18] 99% | [6]; at 50.0 µM 86.7% | [6]; at 100.0 µM 99% | [7]; at 11.0 µM 99% | [7]; at 33.0 µM 99% | [7]; at 100.0 µM 99% | [8]; [18] 99% | [8]; at 50.0 µM 99.5% | [9]; at 3.7 µM 87% | [9]; at 11.0 µM 99% | [9]; at 33.0 µM 99% | [9]; at 100.0 µM 99% | [10]; [18] 99% | [11]; at 11.0 µM 99% | [11]; at 33.0 µM 99% | [11]; [18] 99% | [11]; at 100.0 µM 99% | [12]; at 11.0 µM 98% | [12]; at 33.0 µM 99% | [12]; at 100.0 µM 99% | [13]; at 11.0 µM 99% | [13]; at 33.0 µM 99% | [13]; at 100.0 µM 99% | [14]; at 11.0 µM 99% | [14]; at 33.0 µM 99% | [14]; at 100.0 µM 99% | [15]; [18] 99% | [15]; at 50.0 µM 91.8% | [16]; at 11.0 µM 99% | [16]; at 33.0 µM 99% | [16]; at 100.0 µM 99%
inactive: [1]; at 1.2 µM 1% | [1]; at 3.7 µM 22% | [2]; at 1.2 µM 1% | [2]; at 3.7 µM 8% | [3]; at 1.2 µM 8% | [3]; at 3.7 µM 48% | [4]; at 1.2 µM -3% | [4]; at 3.7 µM 17% | [5]; at 1.2 µM 1% | [5]; at 3.7 µM 33% | [5]; [17] 56% | [6]; at 1.2 µM 8% | [6]; at 3.7 µM 65% | [6]; [17] 47% | [7]; at 1.2 µM 3% | [7]; at 3.7 µM 37% | [8]; [17] 53% | [9]; at 1.2 µM 0% | [10]; [17] 30% | [10]; at 50.0 µM 63.5% | [11]; at 1.2 µM 0% | [11]; at 3.7 µM 34% | [11]; [17] 30% | [11]; at 50.0 µM 59.9% | [12]; at 1.2 µM -1% | [12]; at 3.7 µM 10% | [13]; at 1.2 µM 2% | [13]; at 3.7 µM 27% | [14]; at 1.2 µM 2% | [14]; at 3.7 µM 37% | [15]; [17] 43% | [16]; at 1.2 µM 7% | [16]; at 3.7 µM 49%
